JMJD2A Tudor: qHTS Assay for Inhibitors of JMJD2A-Tudor Domain; Potency, µM (top dose mostly 114 µM), for the others: at the highest dose activity change, negative = inhibition, usual class: inhibitors; AlphaScreen JMJD2A-Tudor / H3K4me3 peptide binding; AID 504339, 2011; actives 4.4% (n = 390,000); Lysine-specific demethylase 4A (Homo sapiens), O75164; also: % is scaled to controls: 0 for no effect and ±100 for the full control effect; nearly all actives have a fitted effect of over 50% in size
BAZ2B inh: qHTS Assay for Inhibitors of BAZ2B; AlphaScreen BAZ2B-H3K14Ac peptide displacement; Potency, µM (titrated, usually from 114 µM), inactives show at the highest dose activity change, negative = inhibition, hits mostly inhibitors; actives 4.4% (n = 360,000); Bromodomain adjacent to zinc finger domain protein 2B (Homo sapiens), Q9UIF8; AID 504333, 2011; also: % is scaled to controls: 0 for no effect and ±100 for the full control effect; nearly all actives have a fitted effect of over 60% in size
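Inhibition is scored as reduced AlphaScreen emission. The BAZ2B/b-H3(5-23)K14Ac complex (50 nM each) in PBS pH 7.4, 0.01% Tween-20 meets compound (up to 110 uM) for 30 min at RT before bead addition.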
HP1b chromo inh: HTS for Inhibitors of HP1-beta Chromodomain Interactions with Methylated Histone Tails; Potency, µM (top dose mostly 114 µM), for the others: at the top dose activity change, negative = inhibition, actives largely listed as inhibitors; AlphaScreen HP1-beta / biotin-H3K9me3 peptide binding; actives 0.56% (n = 390,000); AID 540317, 2011; Chromobox protein homolog 1 (Homo sapiens), P83916; also: nearly all actives have a fitted effect of over 70% in size
Target sequence (P83916 whole entry, looked up): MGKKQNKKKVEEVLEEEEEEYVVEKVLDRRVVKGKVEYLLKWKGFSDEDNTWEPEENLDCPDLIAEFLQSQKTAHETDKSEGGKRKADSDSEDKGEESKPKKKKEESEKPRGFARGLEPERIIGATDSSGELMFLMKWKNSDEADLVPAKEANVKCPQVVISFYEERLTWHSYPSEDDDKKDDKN
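HP1-beta protein (50 nM final) preincubated 30 min at room temperature with biotinylated H3(1-18)K9me3 peptide (50 nM) in PBS pH 7.4, 0.01% Tween-20, then compound added for 30 min. AlphaScreen streptavidin donor/nickel chelate acceptor beads (10 ug/mL final), 30 min dark, luminescence read.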
L3MBTL1 inh: qHTS Assay for the Inhibitors of L3MBTL1 | Lethal(3)malignant brain tumor-like protein 1 (Homo sapiens), Q9Y468 | AlphaScreen L3MBTL1–H3K9me1 peptide binding | Potency, µM (top dose mostly 57.1 µM), for the others: top-dose activity, negative = inhibition, hits mostly inhibitors | actives 0.66% (n = 230,000); also: % is scaled to controls: 0 for no effect and ±100 for the full control effect; nearly all actives have a fitted effect of over 60% in size
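L3MBTL1 (50 nM) pre-complexed 30 min with biotinylated H3(1-15)K9me1 peptide (75 nM), then compounds added for 30 min at room temperature; AlphaScreen streptavidin donor/nickel chelate acceptor beads (10 ug/mL final) read after 30 min dark incubation.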
G9a inh: qHTS Assay for Inhibitors of Histone Lysine Methyltransferase G9a; G9a H3K9 monomethylation, AlphaScreen, 2 h; Potency, µM (series often up to 102 µM), without a hit: top-dose activity, negative = inhibition, hits mostly inhibitors; actives 8.8% (n = 350,000); also: % is scaled to controls: 0 for no effect and ±100 for the full control effect; nearly all actives have a fitted effect of over 75% in size
Target sequence (Q96KQ7 913-1193 limits assumed): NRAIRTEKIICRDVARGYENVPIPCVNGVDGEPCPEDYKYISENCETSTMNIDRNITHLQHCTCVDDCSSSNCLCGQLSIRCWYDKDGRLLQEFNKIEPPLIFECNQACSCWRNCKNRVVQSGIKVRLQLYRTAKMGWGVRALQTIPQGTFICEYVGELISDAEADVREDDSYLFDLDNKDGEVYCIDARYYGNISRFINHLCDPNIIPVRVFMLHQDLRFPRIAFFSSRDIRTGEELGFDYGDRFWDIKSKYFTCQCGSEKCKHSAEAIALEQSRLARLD
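Step 1: enzyme (final 20 nM) with compound, 15 min RT. Step 2: substrate peptide 500 nM and SAM 20 uM, 2 h RT. Step 3: anti-H3K9me1 antibody and AlphaScreen beads, 10 min, then plate read.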
Sfp inh: qHTS Assay for Inhibitors of Bacillus subtilis Sfp phosphopantetheinyl transferase (PPTase) | 4'-phosphopantetheinyl transferase ffp (Bacillus subtilis), Q9F4F7 | Biochemical Sfp PPTase activity, qHTS | Potency, µM, without a hit: largest response in the series, negative = inhibition, most hits filed as inhibitors | actives 3.5% (n = 310,000);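 also: the enzyme is Sfp with the accession as filed and its product quenches rhodamine fluorescence; 0% = enzyme reaction without inhibitor and -100% = no enzyme wells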
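With Hepes-Na pH 7.6 buffer containing 10 mM MgCl2, Sfp (15 nM) modified BHQ-2-YbbR (12.5 uM) using rhodamine-CoA (5 uM). Two reads 30 minutes apart at 525/598 nm yielded each well's rate.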
Starred values were filed as active, the others as inactive; [ ] = remark or other dose. Compounds with a hit are over-represented: about 12% of the library has one in this group of screens. Calls follow the shape of the dose curve; as a rule, active = well fitted curve in the direction sought with a large enough effect; inconclusive = small, poorly fitted or top-dose-only effect, or another doubt; inactive = no such curve, though single readings can be large; an effect the other way counts as inactive or inconclusive. Potency is read from the fitted curve at half-maximal effect.

`COc1ccc(NC(=O)c2[nH]nc3c2CSc2ccccc2-3)c(OC)c1` gave JMJD2A Tudor -22%, BAZ2B inh -34%, HP1b chromo inh 19% and G9a inh -4%[59 µM].
`Cc1nnc(C)n1/N=C/c1cc(Br)ccc1O` gave JMJD2A Tudor 28µM*, BAZ2B inh 7%, HP1b chromo inh 2%, L3MBTL1 inh -5%, G9a inh 10µM* and Sfp inh -22%.
Screening Cc1ccc(O)c(N=Cc2cc(Cc3ccccc3)cc([N+](=O)[O-])c2O)c1 returned JMJD2A Tudor 40µM*, BAZ2B inh 10µM*, HP1b chromo inh inconclusive, L3MBTL1 inh -20%, G9a inh inconclusive and Sfp inh 8.9µM*.
Screening Cc1ccc(-n2c(COc3ccccc3)n[nH]c2=S)cc1 returned JMJD2A Tudor -35%, BAZ2B inh -20%, HP1b chromo inh 16%, L3MBTL1 inh 13%, G9a inh 7.9µM* and Sfp inh 3%.
For COc1ccc(C(=O)Nc2nnc(SCC(=O)NC3CC3)s2)cc1 the results were JMJD2A Tudor -2%, BAZ2B inh -18%, HP1b chromo inh 29%, G9a inh -3% and Sfp inh 17%.
For Cc1cc(Cl)c(OCCOCCN2CCCC(C)C2)c(Br)c1 (stereo not given) the results were JMJD2A Tudor inconclusive, BAZ2B inh 56µM*, HP1b chromo inh 6%, L3MBTL1 inh -1%, G9a inh 16µM* and Sfp inh -14%.
Screening O=C(Nc1nnc(SCc2ccccc2)s1)c1cccc([N+](=O)[O-])c1 returned JMJD2A Tudor -24%, BAZ2B inh -7%, HP1b chromo inh -3%, L3MBTL1 inh -7%, G9a inh 79µM* and Sfp inh 7%.
Screening COc1ccc(-c2nc3ccccc3c(=O)n2Cc2ccc(CNC(=O)CO)cc2)cc1COc1ccc(NC(C)=O)cc1 returned JMJD2A Tudor 79µM*.
COc1cc(/C=C2\SC(N)=NC2=O)cc(Br)c1O was read as JMJD2A Tudor -26%, BAZ2B inh inconclusive, HP1b chromo inh 2%, L3MBTL1 inh 2%[2.29 µM], G9a inh -8%[0.501 µM] and Sfp inh 4%.
O=C(CSc1nnc(-c2ccco2)n1Cc1ccccc1)c1ccccc1 was read as JMJD2A Tudor inconclusive, BAZ2B inh inconclusive, HP1b chromo inh -11%, L3MBTL1 inh -5%, G9a inh inconclusive and Sfp inh 56µM*.
`COc1ccc(-c2nnc(SC(C(=O)c3c[nH]c4ccccc34)c3ccccc3)n2N)cc1OC` (stereo not given) gave JMJD2A Tudor inconclusive, BAZ2B inh -39%, HP1b chromo inh 2%, L3MBTL1 inh -13%, G9a inh 8.9µM* and Sfp inh -5%.
COc1ccc(S(=O)(=O)N2Cc3ccccc3CC2C(=O)Nc2ccc3c(c2)OCO3)cc1 (stereo not given) was read as JMJD2A Tudor -21%, BAZ2B inh -10%, HP1b chromo inh 33%, L3MBTL1 inh -8%, G9a inh -8%[12.7 µM] and Sfp inh 12%.
`CC(=O)OC1CCC23CC1(C)CCC2C(C)(C)CC3OC(C)=O` (stereo not given) gave Sfp inh 4%.
`O=c1cc(N2CCc3ccccc32)[nH]c(=O)n1-c1ccccc1Cl` gave JMJD2A Tudor -12%, HP1b chromo inh 17%, G9a inh -33% and Sfp inh 2%.
For CC1C(=O)N2CCCc3cc(NS(=O)(=O)c4ccc(F)cc4)cc1c32 (stereo not given) the results were JMJD2A Tudor -13%, BAZ2B inh -2%, HP1b chromo inh -13%, L3MBTL1 inh 20% and G9a inh 50µM*.
`COc1ccc(OC)c(NS(=O)(=O)Cc2ccccc2)c1` gave BAZ2B inh inconclusive, L3MBTL1 inh -8%, G9a inh 35µM* and Sfp inh inconclusive.
`C=CCN(c1ccccc1)S(=O)(=O)c1cccc(C(=O)NC2CCN(Cc3ccccc3)CC2)c1` gave JMJD2A Tudor -30%, BAZ2B inh -3%, HP1b chromo inh 9%, L3MBTL1 inh 0% and G9a inh 50µM*.
For C=CCn1c(-c2cccc(OC)c2)n[nH]c1=S the results were JMJD2A Tudor 11µM*, BAZ2B inh 7%, HP1b chromo inh 3%, L3MBTL1 inh 0%, G9a inh 7.1µM* and Sfp inh 1%.
`COc1ccc(/C=N/NC(=O)c2nnn(-c3nonc3N)c2CN(C)c2ccccc2)cc1` gave JMJD2A Tudor -21%, BAZ2B inh inconclusive, HP1b chromo inh 39%, G9a inh 2% and Sfp inh 13%.
`O=[N+]([O-])/C=C/c1cn(Cc2ccc(Cl)cc2)c2ccccc12` gave JMJD2A Tudor -26%, BAZ2B inh -7%, HP1b chromo inh 8%, L3MBTL1 inh -5%, G9a inh 13%[59 µM] and Sfp inh -12%.
For c1ccc(-c2nc3cnccn3c2Nc2ccc3c(c2)OCCO3)cc1 the results were JMJD2A Tudor 45µM*, BAZ2B inh inconclusive, HP1b chromo inh inconclusive, L3MBTL1 inh -12%, G9a inh inconclusive and Sfp inh 6%.
Screening Fc1ccc(Nc2ncnc3ccc(-c4ccoc4)cc23)cc1 returned G9a inh 10%[0.501 µM] and Sfp inh -28%.
`CCOC(=O)c1cc(C#N)c(SCC(=O)OC)[nH]c1=O` gave JMJD2A Tudor -6%, BAZ2B inh -9%, HP1b chromo inh 31%, L3MBTL1 inh 12% and Sfp inh 50µM*.
`O=C(O)c1ccccc1NS(=O)(=O)c1cccc(NS(=O)(=O)c2cc(Br)ccc2Br)c1` gave JMJD2A Tudor -17%, HP1b chromo inh 27% and L3MBTL1 inh -1%.

Assay outcomes deposited in PubChem BioAssay by National Center for Advancing Translational Sciences (NCATS).
